The list is not random: actives were taken first. Their share in the collection is about 31%.
CYP2C9 activ: human CYP2C9 activators, primary screen, biochemical, luminescence. Cytochrome P450 2C9 (Homo sapiens), P11712. recombinant CYP2C9, luciferin-H conversion; stronger effect = higher value; factor 1 = untreated enzyme, 0 = blocked. activation factor at 5 µM. 96,000 tested, 1.4% active. AID 1024, 2008;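 active = activation factor of 2 or more for CYP2C9 at a 5 µM dose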;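 note: 0 = sulfaphenazole-blocked wells and 1 = vehicle-only wells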
Target sequence (P11712 whole entry, looked up): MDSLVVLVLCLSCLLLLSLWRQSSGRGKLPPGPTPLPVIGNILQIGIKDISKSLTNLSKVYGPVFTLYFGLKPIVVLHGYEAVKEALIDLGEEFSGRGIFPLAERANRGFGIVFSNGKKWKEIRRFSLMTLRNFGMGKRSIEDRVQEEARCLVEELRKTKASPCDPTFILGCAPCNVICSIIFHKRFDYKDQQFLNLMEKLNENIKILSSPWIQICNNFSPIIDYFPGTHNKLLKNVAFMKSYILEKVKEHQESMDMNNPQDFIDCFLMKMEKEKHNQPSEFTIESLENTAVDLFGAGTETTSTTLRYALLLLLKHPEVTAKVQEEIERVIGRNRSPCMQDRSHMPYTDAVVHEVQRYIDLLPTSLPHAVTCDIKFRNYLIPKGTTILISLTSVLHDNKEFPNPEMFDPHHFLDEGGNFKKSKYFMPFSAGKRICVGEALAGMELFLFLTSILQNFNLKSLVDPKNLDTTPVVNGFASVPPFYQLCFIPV
CYP2C19 act: human CYP2C19 activators, primary screen, biochemical, luminescence; activation factor at 5 µM; recombinant CYP2C19, luciferin-H EGE luminescence; stronger effect = higher value; 0 = fully inhibited enzyme, 1 = untreated enzyme; 96,000 tested, under 10 active; Cytochrome P450 2C19 (Homo sapiens), P33261;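 active = activation factor of at least 2 at 5 µM in the primary screen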;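 note: 0 = wells with 2.5 mM tranylcypromine and 1 = vehicle-only wells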
CYP2C9 inhib: blockers of cytochrome P450 2C9 activity – biochemical, luminescence, ADME assay, primary screen; inhibition, % at 5 µM; P11712; AID 777, 2007; 96,000 tested, 20% active; CYP2C9 Supersomes, luciferin-H conversion;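 active = blocking of liver enzyme CYP2C9 beyond about 50% at 5 µM, limit read from the data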
CYP2C19 inh: blockers of cytochrome P450 2C19 activity – biochemical, luminescence, ADME assay, primary screen. AID 778, 2007. inhibition, % at 5 µM. 96,000 tested, 21% active. CYP2C19 Supersomes, luciferin-H EGE luminescence, 30 min;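 active = CYP2C19 inhibition above a set limit at 5 µM in the primary screen, cut at about 50% in these data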;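 note: plate controls were negative control wells for no effect and 2.5 mM tranylcypromine positive control for full effect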
Active calls of the source: *.

SMILES	CYP2C9 activ	CYP2C19 act	CYP2C9 inhib	CYP2C19 inh
CCN(CC)S(=O)(=O)c1ccc(NC(=O)c2ccccn2)cc1	0.5	0.7	49	28
Cc1ccc(C)c(S(=O)(=O)NC(C)C(=O)Nc2ccc(-c3nc4ccccc4s3)cc2)c1 (configuration not stated)	1	1	4	0
COC(=O)COc1ccc(Oc2nc(SC)nc(N(C)C)n2)nn1	0.8	0.7	15	31
CCC(=O)N1CCc2cc(S(=O)(=O)NCCC(=O)N3CC=C(c4ccccc4)CC3)ccc21	0.7	0.9	29	14
NS(=O)(=O)c1ccc(NC(=O)CSc2ccc3ccccc3n2)cc1	0.8	0.9	16	8
Cc1ccnc(NC(=O)Nc2ccc(F)cc2)c1	0.7	0.8	27	18
Cc1ccc2c(C(=O)CN3CCN(C4CCCCC4)CC3)c(C)[nH]c2c1	1.3	1.1	-32	-12
COc1cccc(-c2nnc3sc(C4CCCCC4)nn23)c1	0.2	0.2	78*	84*
CC(=O)c1ccc(NC(=O)c2ccn[nH]2)cc1	0.3	0.6	69*	43
COc1ccccc1C1C(C(=O)c2cc3ccccc3o2)=C(O)C(=O)N1CCN1CCOCC1 (configuration not stated)	1.2	1.2	-20	-16
CCC1(C)Cc2c(sc3nnn(CC(=O)Nc4ccccc4C)c(=O)c23)CO1 (configuration not stated)	0.5	0.2	50	84*
CC(NC(=O)C1CCCCC1)C(=O)NC1=NCCS1 (configuration not stated)	1	0.9	-1	8
N#Cc1cccc(NC(=O)CSc2ccc3c4c(cccc24)C(=O)c2ccccc2-3)c1	0.3	0.7	74*	30
c1ccc2c(c1)C(=Nn1cnnc1)c1ccccc1-2	0.8	0.6	23	44
Cc1ccc(-c2ccc(/C=N\NC(=O)c3cc4c(ccc5ccccc54)o3)o2)cc1[N+](=O)[O-]	1	1.1	4	-13
O=C1/C(=N/n2cnnc2)c2ccccc2N1Cc1ccccc1	0.7	0.4	26	63*
CCOC(=O)N1CCN(C(=O)C2CCN(S(=O)(=O)c3ccc(C)cc3)CC2)CC1	1.4	0.9	-35	10
CCC(C(=O)Nc1cc(C)nn1-c1nc(C)cc(C)n1)c1ccccc1 (configuration not stated)	0.7	0.9	34	14
COc1ccccc1NC(=S)NC(=O)CC(C)C	0.7	0.8	35	24
COc1ccc(Cl)cc1NC(=O)CN(C1CCCCC1)S(C)(=O)=O	0.1	0	90*	99*
Cc1ccc(S(=O)(=O)c2c(C)nn(C(C)(C)C)c2OC(=O)C2CCCC2)cc1	0.4	0.6	61*	37
COc1cc2c(cc1OC)C(C(=O)N1CCN(c3ccccc3)CC1)C(c1cccs1)N(C)C2=O (configuration not stated)	0.9	0.9	7	12
Cn1c(=O)n(CCc2ccccc2)c(=O)c2c1nc1n2CCCN1Cc1ccccc1	0.8	0.9	15	11
N#Cc1ccc(CSc2nnc(-c3ccncc3)n2CCc2ccccc2)cc1	0.5	0.4	54*	61*
COc1ccc(N(CC(=O)Nc2ccccc2C(=O)NCc2ccco2)S(C)(=O)=O)cc1	0.2	0.6	84*	36
SMILES	CYP2C9 activ	CYP2C19 act	CYP2C9 inhib	CYP2C19 inh
CCCCOP(=O)(OCCCC)C1(NS(=O)(=O)c2ccccc2)C=CC(=O)c2ccccc21 (configuration not stated)	0.4	0.5	60*	47
Cc1cc(C)c(C#N)c(SCCS(=O)(=O)Cc2ccc(Cl)cc2)n1	0.9	0.6	8	36
Cc1ccc2ccccc2c1COC(=O)c1nonc1N	0.8	0.7	24	32
N#CCN1CCN(CC(=O)Nc2cccc3ccccc23)CC1	1	1	-5	-1
CCOC(=O)c1c(NC(=O)COC(=O)Cn2c(C(F)(F)F)nc3ccccc32)sc(C)c1C	0.6	1	36	-1
CCOC(=O)c1c(NC(=O)CSc2nc3c(c(=O)n(C)c(=O)n3C)n2CC)sc(C)c1C	0.1	0.5	90*	52*
CCC1(C)Cc2c(sc3nc(NC)n(C)c(=O)c23)CO1 (configuration not stated)	0.8	0.4	18	56*
NC(=O)c1cnn2c1NC(c1ccc(F)cc1)CC2C(F)(F)F (configuration not stated)	0.5	0.4	54*	62*
Cc1cccc(Nc2nnc(C)c(=O)n2N)c1	1.1	1.1	-8	-7
CC(C)CN(CC(C)C)c1nnc(NC(=O)Cn2c(=O)oc3ccccc32)s1	1	1	1	0
Cc1ccc2[nH]c(=O)c(CN(Cc3cccnc3)C(=O)c3ccncc3)cc2c1	0.2	0.1	80*	91*
O=C(COc1ccc2ccccc2c1)Nc1ccc(Cc2ccncc2)cc1	0.1	0.1	95*	90*
COC(=O)c1sccc1NC(=O)CN(C)NS(=O)(=O)c1ccc(F)cc1	0.1	0.8	91*	17
CC(=O)N(C(C)=O)c1c(C#N)c(C)n(-c2ccccc2)c1C(=O)c1ccccc1	0.9	0.3	9	71*
COC(=O)C1Cc2c([nH]c3ccccc23)C(C)N1 (configuration not stated)	2.6*	0.5	-159	50*
COc1ccc(Cc2nnn(CC(=O)O)n2)cc1	1.3	1	-27	-2
CCOC(=O)c1sc(C)c2c1NC(c1ccc(Cl)cc1)NC2=O (configuration not stated)	0.5	0.9	53*	12
Cc1ccc(C)c(N2C(=O)CN=C2Nc2ccccc2Cl)c1	0.6	0.6	44	45
CNc1nc(NC)nc(-n2c(C(F)(F)F)nc3ccccc32)n1	0.4	0.6	64*	38
COc1cccc(C(=O)CSc2nc3ccccc3n2CC(=O)N2CCOCC2)c1	0.3	0.8	68*	17
CCOC(=O)Cn1c(=O)oc2cc(S(=O)(=O)Nc3c(C)cc(C)cc3C)ccc21	0.8	0.7	18	25
CCOC(=O)N1CCC(n2c(SCC(=O)Nc3nccs3)nc3ccsc3c2=O)CC1	0.4	0.7	61*	26
CCc1c(C(=O)Nc2ccc(S(=O)(=O)N3CCOCC3)cc2)csc1C	0.6	0.6	43	35
Cc1ccc2c(c1)C1CN(C)CCC1N2C(=O)Nc1ccc(Cl)cc1 (configuration not stated)	1	0.9	-3	12
Cc1nnc(SCc2c(Cl)cccc2Cl)s1	0.9	0.4	6	59*
SMILES	CYP2C9 activ	CYP2C19 act	CYP2C9 inhib	CYP2C19 inh
Cc1sc2ncnc(NCCCn3ccnc3)c2c1C	0.1	0.1	90*	92*
CC(NC(=O)Nn1cnnc1)(C(F)(F)F)C(F)(F)F	0.8	1.1	16	-8
COc1ccc(Br)cc1S(=O)(=O)n1ccnc1C	2.4*	0	-142	99*
Cc1cccc(C)c1OCC(O)CNC(C)C (configuration not stated)	1.2	0.9	-15	10
CCN(C(=O)c1coc(=O)c2ccccc12)c1cc(OC)ccc1OC	0.4	0.6	64*	38
COc1ccc(OC)c(N(CC(=O)Nc2ccccc2C(=O)NCc2ccco2)S(C)(=O)=O)c1	0.1	0.1	91*	90*
CCOC(=O)NC(=O)CSc1nnnn1-c1ccccc1	1.9	0.5	-94	46

High-throughput results as filed in PubChem.
